We go through 23 molecules from PubChem BioAssay.

“And” between values parts separate entries of the source, which are not always exact repeats. Equal values may be shown once. The source made the active and inactive calls. Unless noted, how the calls were made is not given here.

The nature of assay [1]: compounds altering circadian rhythm period length – cell-based, LOPAC library, luminescence reporter (AID 2774).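 Further: values are relative to mean of DMSO wells on each plate.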 The note with it: circadian reporter cells, at 7 µM, actives lie on both sides.
The subject of assay [2] is Hepatitis C virus NS3 helicase. In words: blockers of NS3h binding to ssDNA – biochemical, fluorescence polarization, LOPAC1280 library, primary screen (AID 687035; in the data active means inhibition above about 37%). The conditions noted are these: Purified HCV NS3 helicase, Cy5-dT15 ssDNA binding fluorescence polarization; stronger effect = higher value; concentration not given here.
The nature of assay [3]: compounds altering Cy5-DNA-NS3h complex signal – biochemical, LOPAC1280, artefact control for HCV NS3 helicase inhibitor project (AID 687037). The conditions noted are these: Cy5-DNA-NS3h complex fluorescence interference counterscreen. In general terms: The purpose of a counterscreen is to sort out artefacts and off-target activity.
Assay [4] deals with Aerobactin synthetase IucA (Klebsiella pneumoniae, hypervirulent). The experiment in a line: biochemical IucA inhibition screen of LOPAC library by absorbance (AID 1346212).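 Further: 100% = no compound wells and 0% = no enzyme wells.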 The note with it: IucA enzyme assay, absorbance (OD) readout; stronger effect = lower value;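 tested at 8 µM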.
Assay [5] can be described thus: viability loss with induced miR-34 in A549 – imaging, A549 dox-inducible miR-34, nuclei and caspase counts, primary screen (AID 1347080;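 active means compounds whose cell count with miR-34 switched on is under 0.7 times the count with it off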). The conditions noted are these: A549 miR-34 inducible, Hoechst nuclei count, 48 h.
Assay [6] in a line: galactose survival enhancers in mitochondrial complex I cybrids – cell-based, galactose medium, ATP luminescence, primary screen (AID 1645843;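 active means z-score of at least 1.8 in each of two replicates, scored against plate mean and spread of sample wells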;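 further: positive z means more ATP and so rescue of galactose-driven cybrid death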). The conditions noted are these: complex I mutant cybrid cells, 72 h, stronger effect = higher value.
Assay [7] can be described thus: blockers of cellular phospholipid synthesis – cell-based, LOPAC library, screen 4, primary screen (AID 1347384). The conditions noted are these: animal cells, phospholipid biosynthesis inhibition screen; at 10 µM.
Assay [8] is described as follows: compounds altering viability of human ES cells (AID 493140).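 Further: cells exposed to compounds for four days before counting.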 The conditions noted are these: human embryonic stem cell survival screen; stronger effect = higher value.
The nature of assay [9]: P. berghei load reduction in hepatocytes – cell-based, HepG2, luciferase luminescence, HepG2 viability, primary screen (AID 624349; in the data active means parasite load remaining mostly below about 12%, no sharp cut-off; inactive means mostly above about 10%;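 further: 100% = mean of DMSO negative control wells on the same plate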). The note with it: P. berghei liver stage in HepG2, luciferase luminescence, concentration not given here; parasite load remaining: stronger effect = lower value; viability: measured here: HepG2 viability without parasites.
The nature of assay [10]: MELAS cybrid and Rieske KO viability enhancers – cell-based, MELAS cybrids, Rieske KO mouse fibroblasts, CellTiter-Glo, primary screen (AID 1508586;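 active means mean z-score across replicates of 1.96 or higher in either the MELAS or the Rieske mutant cell line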;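 further: z relative to plate mean and SD of compound and empty wells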). The note with it: low glucose.
The mark [11] stands for this setting: measured here: relative caspase fold change +Dox/-Dox.
Setting [12] is: measured here: total cells with miR-34 induction, stronger effect = lower value.
Where [13] appears, read: measured here: total cells without miR-34 induction.

For the molecule `C[N+]1(C)C2CC(OC(=O)[C@H](CO)c3ccccc3)CC1C1OC12` (stereo partly specified), the period change in assay [1] is -0.095 hour (inactive) and 0.155 hour (inactive). In addition, the inhibition in assay [2] was -1% (inactive) and 0% (inactive). The fluorescence ratio (interference) in assay [3] was 1 (inactive). Also, the remaining activity in assay [4] was 96.4% (inactive). Moreover, the fold change in assay [5] (stronger effect = lower value) is 0.984 (inactive) and 1.04 (inactive); in [5] (setting [11]) it was 0.938 and 1.11. Besides, the cell count in assay [5] (setting [12]) is 10100 and 9050; in assay [5] (setting [13]), 10300 and 8720. For the same molecule, the z-score in [6] was 0.475 (inactive) and 0.45 (inactive).

Consider `Cc1cc([C@@H]2CCCN2C)on1`, for which the inhibition in assay [2] is -6% (inactive). Also, in assay [3], the fluorescence ratio (interference) was 1 (inactive). Besides, in assay [4], the remaining activity was 91.6% (inactive). In addition, the fold change in assay [5] (stronger effect = lower value) was 0.924 (inactive); in [5] (setting [11]), 1.47. The cell count stood at 9420 in assay [5] (setting [12]) and 10200 in assay [5] (setting [13]). In addition, in [7], the molecule was classed as inactive. Besides, the z-score in assay [6] is 0.41 (inactive).

Turning to `C[Se]C[C@H](N)C(=O)O`, the period change in assay [1] was -0.13 h (inactive). For the same molecule, the inhibition in assay [2] is -5% (inactive). In assay [3], the fluorescence ratio (interference) was 1 (inactive). For the same molecule, the remaining activity in [4] was 106% (inactive).

On to `CCN(CCCl)Cc1ccccc1Br`, for which the period change in assay [1] was -0.02 h (inactive). In addition, in [2], the inhibition is -2% (inactive). Further, in [3], the fluorescence ratio (interference) was 1 (inactive). Also, the remaining activity in [4] was 111% (inactive).

In the case of `CCN(CC)C(=O)N[C@@H]1C[C@@H]2c3cccc4[nH]cc(c34)C[C@H]2N(C)C1`, the period change in assay [1] is 0.085 h (inactive). The remaining activity in [4] is 102% (inactive).

Consider `CCCN(CCC)[C@@H]1CCc2c(F)ccc(O)c2C1`, for which, in assay [1], the period change is -0.015 h (inactive). In addition, the remaining activity in assay [4] was 110% (inactive).

Regarding `CC(C)(O)[C@@H]1C2OC(=O)C1[C@]1(O)C[C@H]3O[C@]34C(=O)O[C@H]2[C@]14C` (stereo partly specified) (tested in a mixture with another compound), the remaining activity in assay [4] was 128% (inactive). The result in assay [7] was inactive.

As to `CNC(=O)OCC[N+](C)(C)C`, the period change in assay [1] was -0.01 h (inactive). For the same molecule, the remaining activity in [4] is 109% (inactive).

With `CN(N=O)c1cc(O)ccc1O`, in assay [1], the period change is 0.05 h (inactive). Besides, the inhibition in [2] is -1% (inactive). Also, the fluorescence ratio (interference) in assay [3] is 1 (inactive). Also, the remaining activity in assay [4] is 103% (inactive). Also, the fold change in [5] (stronger effect = lower value) was 1.03 (inactive); in assay [5] (setting [11]) it was 1.21. Besides, the cell count was 9960 in assay [5] (setting [12]) and 9640 in [5] (setting [13]). Also, the z-score in assay [6] was -1.04 (inactive).

As for `NCC#Cc1ccccc1`, in assay [1], the period change was 0.045 h (inactive). In addition, the remaining activity in assay [4] was 96.6% (inactive).

In the case of `C[C@H](Cc1ccc2c(c1)OC(C(=O)O)(C(=O)O)O2)NC[C@H](O)c1cccc(Cl)c1`, in [1], the period change was 0.1 h (inactive). Further, the inhibition in [2] was -3% (inactive). Further, in assay [3], the fluorescence ratio (interference) is 1 (inactive). Also, the remaining activity in assay [4] was 117% (inactive). Moreover, the fold change is 1.02 (inactive) in assay [5] (stronger effect = lower value, cell number ratio, induced over uninduced) and 1.78 in assay [5] (setting [11]). Further, the figures for the cell count in assay [5] (setting [12]) and in [5] (setting [13]) were 10500 and 10300, respectively. Moreover, in [6], the z-score was 0.755 (inactive).

On to `O=C(O)C1C2CCC(O2)C1C(=O)O` (stereo unspecified), for which the period change in assay [1] was 0.03 h (inactive). Besides, in [8], the survival was 66 (inactive). The remaining activity in assay [4] was 81.7% (inactive).

Turning to `C[C@H]1OC[C@@H](C[N+](C)(C)C)O1`, the period change in [1] was -0.07 h (inactive). Moreover, in assay [4], the remaining activity was 81.5% (inactive).

For the molecule `N[C@@H](Cn1ccc(=O)[nH]c1=O)C(=O)O`, in assay [1], the period change was 0.095 h (inactive). In assay [4], the remaining activity was 122% (inactive).

For `CCCCCCC(C)(C)c1ccc([C@@H]2C[C@H](O)CC[C@H]2CCCO)c(O)c1`, the period change in [1] was 0.01 h (inactive). Further, in [2], the inhibition is -4% (inactive). Moreover, in [3], the fluorescence ratio (interference) is 1 (inactive). In [4], the remaining activity is 106% (inactive). For the same molecule, the fold change was 0.915 (inactive) in assay [5] (stronger effect = lower value) and 0.979 in assay [5] (setting [11]). The figures for the cell count in assay [5] (setting [12]) and in assay [5] (setting [13]) were 5170 and 5640, respectively.

`COC(=O)c1cc2c(cn1)[nH]c1ccccc12`: the period change in [1] was 0.035 h (inactive). For the same molecule, in assay [4], the remaining activity is 104% (inactive).

Regarding `O=[N+]([O-])c1ccc(O[C@@H]2O[C@H](CO)[C@@H](O)[C@H](O)[C@H]2F)c([N+](=O)[O-])c1`, the period change in [1] was -0.07 h (inactive). The remaining activity in assay [4] was 96.8% (inactive).

As for `Oc1ccc2c3c1O[C@H]1c4[nH]c5ccccc5c4C[C@@]4(O)[C@@H](C2)N(CC2CC2)CC[C@]314`, in [9], the parasite load remaining is 47.8% (inactive). In addition, the viability in assay [9] is 98.5%. Moreover, the remaining activity in assay [4] was 108% (inactive). The fold change in assay [5] (stronger effect = lower value) is 0.934 (inactive); in assay [5] (setting [11]), 1.1. The cell count came out at 8700 in assay [5] (setting [12]) and 9320 in assay [5] (setting [13]). Moreover, the z-score is 0.24 (inactive) in assay [10] (MELAS cybrid survival, CellTiter-Glo 48 h, stronger effect = higher value); 0.662 in [10] (Rieske KO mouse fibroblast survival, CellTiter-Glo 72 h); -0.405 (inactive) in assay [6].

As for `C=CCN1CCc2cccc3c2[C@H]1Cc1ccc(O)c(O)c1-3`, the period change in assay [1] is 0.185 h (inactive). Moreover, in assay [2], the inhibition was -3% (inactive). Also, in assay [3], the fluorescence ratio (interference) was 1.1 (inactive). In addition, the remaining activity in assay [4] is 110% (inactive).

Regarding `CC(=O)[C@H]1CC[C@H]2[C@@H]3CC[C@H]4C[C@](C)(O)CC[C@]4(C)[C@H]3CC[C@]12C`, the inhibition in assay [2] is -2% (inactive). The fluorescence ratio (interference) in assay [3] is 1 (inactive). Also, the remaining activity in assay [4] was 116% (inactive). Moreover, the fold change in assay [5] (stronger effect = lower value) was 0.971 (inactive); in assay [5] (setting [11]) it was 1.33. The cell count is 10300 in [5] (setting [12]) and 10600 in assay [5] (setting [13]). Moreover, the molecule was classed as inactive in assay [7]. Further, in [6], the z-score was -0.05 (inactive).

Turning to `Clc1ccc(C(c2ccc(Cl)cc2)n2cc[n+](CC(OCc3ccc(Cl)cc3Cl)c3ccc(Cl)cc3Cl)c2)cc1` (stereo unspecified), the period change in assay [1] was -0.26 h (inactive). Also, in assay [2], the inhibition is -3% (inactive). Further, the fluorescence ratio (interference) in [3] is 0.9 (inactive). For the same molecule, in assay [4], the remaining activity is 106% (inactive). Further, the fold change in assay [5] (stronger effect = lower value) was 0.883 (inactive); in assay [5] (setting [11]), 1.87. The cell count in assay [5] (setting [12]) was 1420; in assay [5] (setting [13]), 1610. Also, the z-score in assay [6] was -1.52 (inactive).

Consider `O=C(OC1CCN(CCCl)CC1)C(c1ccccc1)c1ccccc1`, for which, in assay [1], the period change is -0.15 h (inactive). In addition, the remaining activity in [4] is 106% (inactive).

Consider `CCN(CC)c1ncnc2c1ncn2[C@@H]1O[C@H](COP(=O)(O)OP(=O)(O)C(Br)(Br)P(=O)(O)O)[C@@H](O)[C@H]1O`, for which the period change in [1] was 0.205 h (inactive). For the same molecule, the inhibition in assay [2] is -1% (inactive). In addition, the fluorescence ratio (interference) in assay [3] is 1 (inactive). Moreover, in [4], the remaining activity was 110% (inactive). In addition, the fold change in assay [5] (stronger effect = lower value) is 1.01 (inactive); in assay [5] (setting [11]), 2.23. The cell count in [5] (setting [12]) came to 10400; in assay [5] (setting [13]), 10200. Further, the z-score in [6] was 0.37 (inactive).

Usually inhibition stands for the drop in the measured response relative to a control, in per cent. What is called remaining activity is the signal under treatment as a percentage of the control signal. Usually viability stands for a per cent measure of how many cells are alive, often set against a control.
